Measurements: the supplement of paper PMC6555819

tested on: VDR:RXRa (NR concentration 270 nM, RXRa partner concentration 90 nM); test: PBM binding z-score (relative to random genomic background probes); higher = stronger binding; sequences stand for … in GC…GCGATTGACAGCGTAGAATGAAGG
Procedure: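 Protein-binding microarray (Agilent 4x180K custom design, double-stranded 60-nt probes: 5' GC cap, 34-nt variable region, 24-nt constant primer region; full probe sequence given). Purified or IVT nuclear receptor:RXRα heterodimers (3:1 NR:RXRα, mostly 270:90 nM) or homodimers were incubated for 1 h in PBS with 2% milk and no ligand, then detected with Alexa488 antibodies. Fluorescence from o1-orientation probes (~5 replicates averaged) was converted to z-scores against 500 random hg19 background probes. Variable regions are seed direct-repeat (DR0–DR5) sites, all their single-nucleotide variants and half-site ablations.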

Q: With AGAATGAGGGTATACGTAGATCAGGGAAGAAAGT as the sequence, how does the PBM binding z-score read?
A: 0.239

Q: With TCGAGTAGGTTAGGCGCATTCAGAATGGCGTCGA as the sequence, how does the PBM binding z-score read?
A: -0.563

Q: Which PBM binding z-score does the source give for TCTCGGAGGCCACGAAGGTCAGAGCTTTCCAGAG here?
A: 3.69

Q: For TTACCAAGGTGAGCTGAGGTCGTTCATCCAACTC, which PBM binding z-score is on record?
A: 4.32

Q: Which PBM binding z-score does the source give for GCTATTAGTTGAAAGGGCAACAGAATGATTCTCG here?
A: 0.688

Q: Which PBM binding z-score does the source give for ATATGTAGGTTACATCCGGGTCATGCAGGCTATG here?
A: 3.8

Q: GATACAGGGTCTAGGCCAGAGTACGCGTATTGAT was tested. Which PBM binding z-score did it give?
A: -0.508

Q: Which PBM binding z-score does the source give for CTACCAAGGTGAACAAGGTCGTTGACTACTATTC here?
A: 6.23

Q: For CCTCAAAGTTCAACTAAGGTAACGTAAAGCACGC, which PBM binding z-score is on record?
A: 4.88

Q: CAGCCTAGGTCAGGGCAAGTATAGGAGGAACGTT was tested. Which PBM binding z-score did it give?
A: 0.782

Q: ACTTACGGGTCAACGAGGTTATACCACGCGTATA was tested. Which PBM binding z-score did it give?
A: 7.92

Q: For TCATATAGGTAAAAGGTGAAGGTCGGTGTGGTAA, which PBM binding z-score is on record?
A: 1.92

Q: How did the PBM binding z-score turn out when ACAGACAGGTGATGAAGGTAACGCAGGCTATCAT was run?
A: -0.0633

Q: How did the PBM binding z-score turn out when TGAATGAGGTTAAAGATAAGGGAACGTGGCGTCG was run?
A: 1.36

Q: With ACAGACAGCTGATGAAGGTAACTCAGGCTATCAT as the sequence, how does the PBM binding z-score read?
A: -0.282

Q: With ACTCAAAGTTCATCTAGGTAACGTAAGATATGCT as the sequence, how does the PBM binding z-score read?
A: 4.98

Q: With TTACCACGGTGAAAGGTCGTTGATGCACGCCTTG as the sequence, how does the PBM binding z-score read?
A: 1.99

Q: With TCTGCTAGGTCAACGATGGCCAGCTAATCTGCTA as the sequence, how does the PBM binding z-score read?
A: 1.13

Q: Which PBM binding z-score does the source give for CCGACTGGGGAATAAGGTTACCATAAGCCAGCCC here?
A: 0.185

Q: With GCTTACGGGTCAAAGGATATAGCATGAATAGAAT as the sequence, how does the PBM binding z-score read?
A: 3.16

Q: Which PBM binding z-score does the source give for ATCTCTAGGTAACCAGTTCAGTGAAAGAGAGGAC here?
A: 1.16

Q: With CCTACTGGGCCAAAAAGGACATTGATGCCGATAA as the sequence, how does the PBM binding z-score read?
A: 0.106

Q: How did the PBM binding z-score turn out when AGAATGAGGTTATTAAGATCAAGGAATTGCGGTC was run?
A: 3.11

Q: Which PBM binding z-score does the source give for CGAACTAGGTCATTGAGAGGACAGTGAATAGTAA here?
A: 2.92

Q: For CGTCCAAGGTCAGCAGGTTAGTGAAAGCGACGTG, which PBM binding z-score is on record?
A: 4.07

Q: For GCTTACGGGTCAATGGTTATAGCATGAATAGAAT, which PBM binding z-score is on record?
A: 2.99

Q: With CCTTACGGGTCACGAGGTTACAGCACGACGAGCG as the sequence, how does the PBM binding z-score read?
A: 5.28

Q: How did the PBM binding z-score turn out when CGAACTAGGTCAGAACAGGACGGTGAAGGATGAT was run?
A: 0.0677

Q: For TCATATAGGTGATACAGGTGAAAGTCGGCATCTA, which PBM binding z-score is on record?
A: 1.19

Q: How did the PBM binding z-score turn out when CCTACTGCGCCAAAGGTCATTGATTCCAATGCTC was run?
A: 4.85

Q: AATACAGGGACACTAGGCCAGAGTAGGTACGAAT was tested. Which PBM binding z-score did it give?
A: -0.219

Q: For TTACCAAGGTGTGCTGAGGTCGTTGATCCAACTC, which PBM binding z-score is on record?
A: 2.39

Q: Which PBM binding z-score does the source give for CCTACTGGGCCAAGGTCATTAATCAGTCAAAGCA here?
A: 2.84

Q: Which PBM binding z-score does the source give for CCTGCTACGTCAATGGTCAGCTAAAGCAGCTCGC here?
A: -0.379

Q: With CCTCGGAGGACAGAAGGTCAGAGCGGTCCGCTTT as the sequence, how does the PBM binding z-score read?
A: 1.83

Q: AGAATGAGGTTAAGATCAGAGAAACAGAATACAT was tested. Which PBM binding z-score did it give?
A: 1.11

Q: How did the PBM binding z-score turn out when CGTCCAAGGTCAGAGAGATCAGTGAATGCCGAGT was run?
A: 3.72

Q: With TCTTGTAGAGCAGCAGGTTAAGAAAGCTGGCCAA as the sequence, how does the PBM binding z-score read?
A: -0.353

Q: For ATCTCTAGGTAACCAAGTACAGTGAATGCCGAAC, which PBM binding z-score is on record?
A: 1.19

Q: Which PBM binding z-score does the source give for TCTGCTAGGTCTACGATGGTCAGCTAATCTGCTA here?
A: -0.625
